Y pestis TopoI: Yersinia pestis topoisomerase I inhibitors, primary screen, biochemical, cleavage product accumulation, plate reader, single point; DNA topoisomerase I (Yersinia pestis CO92); Y. pestis Topo-I cleavage product accumulation; activity, % at 10 µM; actives 0.064% (n = 360,000); AID 504884, 2011; in the data active means activity above about 50%, passing the limit was not always enough
TcdB GH inh: TcdB glycohydrolase inhibitors, primary screen, biochemical, single point, plate reader; actives 0.24% (n = 350,000); Toxin B (Clostridioides difficile), P18177; TcdB glycohydrolase enzymatic assay; AID 652162, 2013; inhibition, % at 9.99 µM; in the data active means inhibition above about 10%
Target sequence (P18177 whole entry, looked up): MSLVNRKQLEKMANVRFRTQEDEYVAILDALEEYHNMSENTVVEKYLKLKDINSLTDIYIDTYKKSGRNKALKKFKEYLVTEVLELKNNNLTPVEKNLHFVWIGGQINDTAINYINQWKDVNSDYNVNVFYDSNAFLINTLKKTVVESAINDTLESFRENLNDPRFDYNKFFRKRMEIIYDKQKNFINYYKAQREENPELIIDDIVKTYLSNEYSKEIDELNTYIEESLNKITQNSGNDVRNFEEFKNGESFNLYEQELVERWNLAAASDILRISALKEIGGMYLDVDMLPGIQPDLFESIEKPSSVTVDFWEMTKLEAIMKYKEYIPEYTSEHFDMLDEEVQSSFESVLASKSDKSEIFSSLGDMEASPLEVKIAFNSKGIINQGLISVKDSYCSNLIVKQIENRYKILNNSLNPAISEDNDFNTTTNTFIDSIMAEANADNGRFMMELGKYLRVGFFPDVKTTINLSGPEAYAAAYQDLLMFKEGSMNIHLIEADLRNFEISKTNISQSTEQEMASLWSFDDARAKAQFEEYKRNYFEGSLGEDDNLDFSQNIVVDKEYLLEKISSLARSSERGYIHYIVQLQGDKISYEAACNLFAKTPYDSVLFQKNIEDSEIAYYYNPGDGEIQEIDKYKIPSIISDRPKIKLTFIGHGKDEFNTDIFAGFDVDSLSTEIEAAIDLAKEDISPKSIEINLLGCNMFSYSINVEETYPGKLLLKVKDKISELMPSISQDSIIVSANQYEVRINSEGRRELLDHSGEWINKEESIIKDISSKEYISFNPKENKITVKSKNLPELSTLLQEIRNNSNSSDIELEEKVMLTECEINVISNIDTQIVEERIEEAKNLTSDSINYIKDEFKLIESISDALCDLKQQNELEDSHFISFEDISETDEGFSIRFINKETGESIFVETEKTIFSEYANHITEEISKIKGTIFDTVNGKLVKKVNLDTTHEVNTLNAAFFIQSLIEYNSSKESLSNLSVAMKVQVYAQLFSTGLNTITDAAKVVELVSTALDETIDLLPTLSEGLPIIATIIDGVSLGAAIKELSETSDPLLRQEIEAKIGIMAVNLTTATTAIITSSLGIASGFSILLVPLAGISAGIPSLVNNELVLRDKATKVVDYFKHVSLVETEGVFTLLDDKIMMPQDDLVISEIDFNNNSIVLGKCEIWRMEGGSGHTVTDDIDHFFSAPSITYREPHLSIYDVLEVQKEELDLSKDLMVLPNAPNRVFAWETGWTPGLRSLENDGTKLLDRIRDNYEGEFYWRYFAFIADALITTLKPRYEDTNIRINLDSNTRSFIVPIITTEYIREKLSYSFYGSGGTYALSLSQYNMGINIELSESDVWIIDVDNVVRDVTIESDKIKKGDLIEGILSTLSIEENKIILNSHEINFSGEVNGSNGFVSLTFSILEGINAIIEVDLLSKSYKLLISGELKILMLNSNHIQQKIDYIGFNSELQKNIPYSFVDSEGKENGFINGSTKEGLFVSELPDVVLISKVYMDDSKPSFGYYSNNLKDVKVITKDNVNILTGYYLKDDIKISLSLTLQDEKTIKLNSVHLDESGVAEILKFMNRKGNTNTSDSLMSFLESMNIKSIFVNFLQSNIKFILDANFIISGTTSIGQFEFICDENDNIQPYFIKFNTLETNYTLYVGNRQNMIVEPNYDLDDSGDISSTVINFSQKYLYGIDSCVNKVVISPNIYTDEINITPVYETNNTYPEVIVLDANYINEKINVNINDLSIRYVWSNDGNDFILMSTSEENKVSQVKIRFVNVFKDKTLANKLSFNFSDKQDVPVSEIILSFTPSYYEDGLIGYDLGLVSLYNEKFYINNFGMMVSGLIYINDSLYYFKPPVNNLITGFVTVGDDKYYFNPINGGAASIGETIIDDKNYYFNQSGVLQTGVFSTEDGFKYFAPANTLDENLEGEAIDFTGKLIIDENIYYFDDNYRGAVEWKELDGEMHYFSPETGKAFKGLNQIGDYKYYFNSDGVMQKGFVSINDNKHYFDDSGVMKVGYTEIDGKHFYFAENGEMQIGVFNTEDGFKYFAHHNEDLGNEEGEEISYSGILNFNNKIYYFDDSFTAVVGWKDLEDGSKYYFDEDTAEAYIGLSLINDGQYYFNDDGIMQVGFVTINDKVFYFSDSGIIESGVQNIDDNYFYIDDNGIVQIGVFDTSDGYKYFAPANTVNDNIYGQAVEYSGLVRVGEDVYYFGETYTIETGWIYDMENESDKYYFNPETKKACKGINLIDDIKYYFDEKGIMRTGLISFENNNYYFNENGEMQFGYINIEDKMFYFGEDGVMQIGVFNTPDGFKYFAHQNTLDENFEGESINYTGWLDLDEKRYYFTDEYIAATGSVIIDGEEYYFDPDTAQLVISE
Vc quorum ag-1: inducers of Vibrio cholerae quorum light production without autoinducers, primary screen, BH1578 luxS cqsA deficient, single point | V. cholerae BH1578 lux reporter, luminescence, 6 h | actives 0.16% (n = 350,000) | activation, % at 18.7 µM; in the data active means activation mostly above about 9.7%, no sharp cut-off
BioA inh: M. tuberculosis BioA enzyme inhibitors, primary screen, biochemical, plate reader, single point, HTS. actives 0.096% (n = 360,000). purified M. tuberculosis BioA enzyme. 7,8-diaminopelargonic acid synthase BioA (Mycobacterium tuberculosis). inhibition, % at 9.99 µM. AID 602481, 2012; in the data active means inhibition above about 40%
FadD28 FP inh: inhibitors of FadD28 bisubstrate probe binding, primary screen, biochemical, fluorescence polarization, single point; inhibition, % at 12.5 µM; actives 0.22% (n = 360,000); AID 588549, 2011; in the data active means inhibition above about 8.5%, passing the limit was not always enough
Vc quorum ag-2: V. cholerae lux activation without autoinducers – BH1578 luxS cqsA deficient, cherry-pick, plate reader, dose response; V. cholerae BH1578 lux reporter, luminescence, 6 h; activation, % at 50 µM; shares compounds with Vc quorum ag-1; 620 tested, under 10 active; AID 602243, 2012; call rule not given here
HeLa 24h tox: HeLa cell cytotoxicity, dose response, cytotoxicity control, 24 h, dry powder; shares compounds with Vc quorum ag-1; HeLa viability, CellTiter-Glo ATP luminescence; activity change, negative = cytotoxicity, % at 35 µM; 25 tested, under 10 active; AID 624140, 2012;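 active means signal drop with fitted half-maximal concentration at or below twice the highest valid dose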
Starred values were filed as active, the others as inactive; i = inactive; nt = not tested or not shown; + = active, no number. Shown are actives, neighbours in structure and some others; about 0.61% of the full set was active somewhere.

SMILES	Y pestis TopoI	TcdB GH inh	Vc quorum ag-1	BioA inh	FadD28 FP inh	Vc quorum ag-2	others
COc1ccc(OCC(=O)NC2CCCN(Cc3ccc(Cl)cc3)C2)cc1 (stereo not given)	32	-4	nt	4	-1	i
C[C@H]1CN([C@@H](C)CO)S(=O)(=O)c2ccc(/C=C/c3ccccc3)cc2O[C@H]1CN(C)C(=O)NC1CCCC1	nt	1	nt	0	nt	nt
Cc1ccc(NC(=O)c2ncn(CCCNCc3ccccc3)n2)cc1C	1	1	i	1	-4	nt
C[C@H](CO)N1C[C@H](C)[C@@H](CN(C)S(C)(=O)=O)Oc2ccc(NS(=O)(=O)c3ccc(F)cc3)cc2C1=O	nt	nt	nt	-3	nt	nt
O=S(=O)(Cc1ccc(Cl)cc1)N1CCN(Cc2ccccc2)CC1	5	-1	122*	nt	-2	0
C[C@@H](NC(=O)C[C@H]1C[C@@H]2c3cc(NC(=O)C4CCC4)ccc3O[C@@H]2[C@H](CO)O1)c1ccccc1	nt	0	nt	nt	nt	nt
O=C(CN1C(=O)CSC1=O)NC1CCCCC1	2	nt	17*	0	-2	3
CCc1sc(N(C(=O)Cc2ccccc2)c2ccc(F)cc2)nc1-c1ccccc1	26	nt	24	-1	0	1
Cc1ccc(S(=O)(=O)NCCC(=O)O)cc1	2	nt	33*	-1	-1	0
Cc1ccc(C)c(NC(=O)CN(C)C(=O)CCN2C(=O)c3ccccc3C2=O)c1	-3	nt	25*	0	-1	0
CCOC(=O)c1sc2cc([N+](=O)[O-])cc(SCC(=O)OC)c2c1N	7	nt	-1	2	-3	nt
O=C(OC1CCN(c2ncc(C(F)(F)F)cc2Cl)CC1)c1ccc(Cl)cc1	-2	nt	12	0	-4	0
COc1ccc(NC(=O)COc2cccc3c2CCNC3=O)cc1	3	-1	27*	nt	-2	3
CC1(C)NC(=O)N(CCOCCOc2ccc3ccccc3c2Br)C1=O	14	nt	14	1	-2	1
O=C(Nc1cccc(-c2ccc(N3CCOCC3)nn2)c1)c1ccc([N+](=O)[O-])cc1	-8	1	14	-1	-5	0
Cc1[nH]c2ccc3c(ncn3CCC#N)c2c1C	-6	nt	14	2	0	1
CCN(C(=O)C1CCCCC1)c1nnc(-c2cccnc2)s1	3	nt	0	15	0	nt
C[C@H](CO)N1C[C@H](C)[C@H](CN(C)Cc2ccccc2)OCCCC[C@H](C)Oc2ccc(NC(=O)Nc3cccc4ccccc34)cc2C1=O	nt	0	nt	4	nt	nt
O=C(COc1ccccc1)NC1CCCN(Cc2ccccc2)C1 (stereo not given)	nt	nt	nt	nt	nt	nt	HeLa 24h tox=5
Cc1ccc(C(=O)OCC(=O)NC2CCCC2)cc1	2	1	nt	0	-2	i	HeLa 24h tox=11
Cc1ccc(OCc2cc(C(=O)N3CCCCCCC3)no2)cc1C	27	1	i	0	-2	nt
CC(C)(O)C#Cc1cccc(-c2nc(C(=O)O)cc3c2[C@H](CCO)N(S(=O)C(C)(C)C)C3)c1 (stereo not given in full)	nt	0	nt	-1	nt	nt
COc1cccc(-c2nc(-c3ccccc3)no2)c1	11	nt	-3	-1	-3	nt
COC(=O)c1cc(C(=O)OCC(=O)c2ccc3c(c2)NC(=O)CO3)cc([N+](=O)[O-])c1	-4	2	14	-3	-1	10
O=C(COC(=O)c1cc(Cl)ccc1Cl)NC1CCCC1	0	-1	28*	-1	-1	29
SMILES	Y pestis TopoI	TcdB GH inh	Vc quorum ag-1	BioA inh	FadD28 FP inh	Vc quorum ag-2	others
CC(=O)c1ccc(NC(=O)COc2ccccc2C(=O)Nc2ccccc2)cc1	2	-1	140*	3	-6	0
CC(=O)Nc1ccc(S(=O)(=O)NCCC(=O)OCC(=O)c2cc(C)ccc2C)cc1	9	0	14	2	-3	0
CCn1nnc(NC(=O)Cc2ccc(Cl)cc2)n1	-4	0	-1	nt	-3	nt
COC(=O)C[C@@H]1C[C@@H]2c3cc(NC(=O)CC4CC4)ccc3O[C@@H]2[C@@H](CO)O1	nt	3	nt	-1	nt	nt
CCCc1ccc2oc(C(=O)N(Cc3ccncc3)CC3CCCO3)c(C)c2c1 (stereo not given)	34	1	12	2	-4	0
CCOc1ccc(C(=O)NC(C(=O)NCc2ccccc2OC)C(C)C)cc1 (stereo not given)	-3	0	0	nt	-2	nt
Cc1ccccc1Nc1ccc2nonc2c1[N+](=O)[O-]	1	0	-10	-1	-1	nt
CCn1nnc(NCc2ccc(C)cc2)n1	nt	nt	nt	nt	nt	nt	HeLa 24h tox=10
CC1CCCCC1NC(=O)COC(=O)c1ccccc1NC(=O)c1ccco1 (stereo not given)	-2	nt	21*	-2	-5	0
Cc1ccccc1-n1c(C)n[nH]c1=S	-4	1	i	-1	-4	nt
CNC(=O)C[C@H]1CC[C@H]2[C@@H](COC[C@@H](O)CN2Cc2ccccc2F)O1	nt	0	nt	-2	nt	nt
COC(=O)c1cc(COC(=O)c2ccc(OC)c(S(=O)(=O)N3CCCC3)c2)oc1C	28	nt	12	0	-1	0
COc1ccc(-c2cc(C(=O)Nc3cc(C)nn3-c3ccccc3)no2)cc1	4	nt	0	0	-2	nt
Cc1ccc(S(=O)(=O)Nc2ccccc2F)cc1C(=O)NCCCN1CCCC1=O	-1	nt	14	-2	-1	0
COc1ccc(NC(=O)CSc2nncs2)cc1S(N)(=O)=O	-5	1	0	nt	-1	nt
O=C(COC(=O)/C=C/c1cccc(F)c1)NC1CCCC1	2	0	24	-2	0	105
O=c1c2ccccc2nnn1CSc1nnc2ccccn12	-5	nt	40*	-1	-3	6
O=C(COC(=O)c1ccc(O)cc1)NC1CCCC1	-6	1	i	-3	0	nt
CCOc1ccc(Nc2nc3c(c(=O)[nH]2)CCCC3)cc1	-3	nt	145*	nt	-2	885

Bioassay records as filed in PubChem.
